# From PubChem BioAssay (NCATS)
# Records with an inconclusive call do not appear. Calls of active or inactive are those of the source. The call rests on the fitted dose curve; in most records, active means well fitted curve in the direction sought with a large enough effect; inconclusive means small, poorly fitted or top-dose-only effect, or another doubt; inactive means no such curve, though single readings can be large; an effect the other way counts as inactive or inconclusive.
# System: not listed separately
# Experiment: Primary qHTS for inhibitors of La Crosse Virus (LACV) - induced cell death in SH-SY5Y cells (AID 1508616);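 further: top concentration of the series differs between compounds; higher means more rescue of cells from virus-induced death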
# Conditions: SH-SY5Y LACV cytopathicity rescue, ATP luminescence, 6 d; series mostly up to 4.29 µM
# Method in brief: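 SH-SY5Y, 6000 cells/well; cpd via pin tool in DMSO; LACV 0.01 MOI; 6 d 37C 5% CO2; ATPLite, 5 min RT; luminescence normalized to ±virus DMSO controls.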
row,Structure (SMILES),outcome
1,C[C@]12CC[C@H](O)CC1=CC[C@@H]1[C@@H]2CC[C@]2(C)C(=O)CC[C@@H]12,inactive
2,CC(C)(C)OC(=O)c1ncn2c1[C@@H]1CCCN1C(=O)c1c(Br)cccc1-2,inactive
3,OC(c1ccccc1)(c1ccccc1)C1CCNCC1,inactive
4,COC(=O)C1=CCCN(C)C1,inactive
5,CCC(=O)O[C@H]1CC[C@H]2[C@@H]3CCC4=CC(=O)CC[C@]4(C)[C@H]3CC[C@]12C,inactive
6,COc1ccc(C(=O)N2CCCC2=O)cc1,inactive
7,C#C[C@]1(O)C=C[C@H]2[C@@H]3CCC4=CC(=O)CC[C@@H]4[C@H]3CC[C@@]21CC,inactive
8,O=C(CCl)c1ccc(Cl)cc1Cl,inactive
9,Nc1ccc(N)cc1,inactive
10,CCOC(=O)C1(c2ccccc2)CCN(CCc2ccc(N)cc2)CC1,inactive
11,C=CCOC(Cn1ccnc1)c1ccc(Cl)cc1Cl (centres undefined),inactive
12,Clc1ccc(CO/N=C(\Cn2ccnc2)c2ccc(Cl)cc2Cl)c(Cl)c1,inactive
13,Cc1nnc2n1-c1sc(CCc3ccc(CC(C)C)cc3)cc1C(c1ccccc1Cl)=NC2C (centres undefined),inactive
14,C[N+]1(C)[C@@H]2CC[C@H]1CC(OC(=O)C(CO)c1ccccc1)C2 (some centres undefined),inactive
15,CCc1cc(OC)c(C[C@H](C)N)cc1OC,inactive
16,CN1C(=O)[C@@H](NC(=O)c2cc3ccccc3[nH]2)N=C(c2ccccc2)c2ccccc21,inactive
17,C[C@]12CC[C@H]3[C@@H](CCC4=CC(=O)CC[C@@H]43)[C@@H]1CC[C@@H]2O,inactive
18,CCC(OC(C)=O)C(CC(C)NC)(c1ccccc1)c1ccccc1 (centres undefined),inactive
19,Nc1ccccc1C(=O)OCC(O)CO (centres undefined),inactive

row,Structure (SMILES),outcome
1,NC(=O)OCCCc1ccccc1,inactive
2,Oc1c(Br)cc(Br)cc1Br,inactive
3,COc1ccc2[nH]cc(CCN(C(C)C)C(C)C)c2c1,inactive
4,CCOC(=O)C(c1c(O)c2ccccc2oc1=O)c1c(O)c2ccccc2oc1=O,inactive
5,Clc1ccc(C(OCCN2CCCCC2)c2ccccc2)cc1 (centres undefined),inactive
6,c1cc2c(c(N3CCNCC3)c1)OCCO2,inactive
7,C[C@@H]1CN(C2CCC(C#N)(c3ccc(F)cc3)CC2)CC[C@]1(C(=O)O)c1ccccc1 (some centres undefined),inactive
8,C=CCN1CC[C@]23CCCC[C@H]2[C@H]1Cc1ccc(O)cc13,inactive
9,NC1(c2ccccc2)CCCCC1,inactive
10,CC#C[C@]1(O)CC[C@H]2[C@@H]3C[C@H](C)C4=CC(=O)CC[C@]4(C)[C@H]3CC[C@@]21C,inactive
11,CC(CC(C#N)(c1ccccc1)c1ccccc1)N(C)C (centres undefined),inactive
12,O=C(O)c1nn(Cc2ccc(Cl)cc2Cl)c2ccccc12,inactive
13,CC[C@H](O)C(C[C@H](C)N(C)C)(c1ccccc1)c1ccccc1,inactive
14,CC(=O)OC1(c2ccccc2)CCN(CCc2ccccc2)CC1,inactive
15,COc1cc(CC(C)N)c(OC)cc1Br (centres undefined),inactive
16,N#Cc1nn(-c2c(Cl)cc(C(F)(F)F)cc2Cl)c(N)c1S(=O)C(F)(F)F (centres undefined),inactive
17,CC[C@]1(O)CC[C@H]2[C@@H]3CCC4=CCCC[C@@H]4[C@H]3CC[C@@]21C,inactive
18,COCC(=O)N(c1c(C)cccc1C)C(C)C(=O)OC (centres undefined),inactive
19,C[C@@H]1C[C@@H]([C@H](O)CC2CC(=O)NC(=O)C2)C(=O)[C@@H](C)C1,inactive

# Target: Calcium and integrin-binding protein 1 (Homo sapiens) (UniProt Q99828)
# Experiment: Validation qHTS for Identification of Calcium Integrin Binding protein 1 (CIB1) Competitor (AID 1508618)
# Conditions: CIB1-GST / FITC-alphaIIb peptide fluorescence polarization; series mostly up to 114 µM
# Source text: Assay Provider: Ulhas P. Naik, PhD
# Sidney Kimmel Medical College
# Thomas Jefferson University, Philadelphia, PA
# Primary function of platelets is to maintain hemostasis. At the site of vascular injury, platelets adhere to adhesive proteins such as collagen and von Willebrand factor. Adherent platelets are activated and generate soluble platelet agonists such as thrombin, ADP and thromboxane A2. Following exposure of circulating platelets to these agonists, results in platelet shape change, granule secretion and activation of platelet integrin alphaIIb-beta3. Ligand binding to activated integrin alphaIIb-beta3 triggers outside-in signaling, leading to platelet aggregation, stabilization of platelet plug, and clot retraction. Upon atherosclerotic plaque rupture also causes platelet plug formation, which underlies a number of cardiovascular diseases such as myocardial infraction and stroke. A number of anti-platelet drugs such as aspirin, clopidogrel, prasugrel, vorapaxar, and eptifibatide are currently available to prevent the thrombotic complications. However, these anti-platelet agents have several limitations including inherent variability in individual responses, developing resistance, and serious bleeding side effects. For these reasons they are not suitable for long-term protection. Based on the experiences with current anti-platelet drugs, it appears that the most useful therapeutic approach is to intersect the secondary responses such as integrin outside-in signaling or recruitment of platelets by TxA2 and secreted ADP. Compounds, which can largely preserve the primary hemostatic function of platelets but inhibit secondary response will be most desired therapeutic agents for treatment of cardiovascular disease.
# CIB1 is a calcium integrin binding protein, which specifically interact with the alphaIIb subunit of integrin alphaIIb-beta3. Binding of CIB1 to alphaIIb regulates the outside-in signaling in platelets, which is needed for thrombus stabilization and thrombus growth. […] Therefore, we propose that discovery of a small molecule that can prevent the association of CIB1 and alphaIIb-beta3 will be a potential anti-platelet agent that can block the thrombus formation without undue effect on hemostasis.
# To develop fluorescence polarization (FP) assay using fluorescently labeled alphaIIb peptide and CIB1 protein. Using FP assay characterize the binding affinity, competitive inhibition, and acceptable Z factor (0.5 to1) in order to perform the HTS to identify small molecule compound that can prevent CIB1 binding to platelet integrin alphaIIbbeta3. This assay is screened against the NCATS LOPAC library to validate the amenability of the assay to qHTS.
# [1] […]
# 7; Detection; Ex 480/ Em 540; ViewLux Fluorescence Read […]
# Calcium and integrin-binding protein 1 (Homo sapiens), sequence (Q99828 whole entry, looked up): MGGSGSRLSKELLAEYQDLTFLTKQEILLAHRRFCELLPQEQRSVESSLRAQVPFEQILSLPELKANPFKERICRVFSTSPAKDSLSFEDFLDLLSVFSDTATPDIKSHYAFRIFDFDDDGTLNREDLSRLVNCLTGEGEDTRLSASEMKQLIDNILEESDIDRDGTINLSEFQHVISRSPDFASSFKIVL
row,Structure (SMILES),outcome
1,COC(=O)C1=CCCN(C)C1,inactive
